PubChem BioAssay AID1159580 (chemical genetic matrix, 2015)
Several values for one entry are separate records, joined by “and”; a condition that tells them apart may be missing. Equal entries are not always repeated. Among all 5,500 compounds or so, about 2,000 (36%) were called active. Inconclusive results (about 18%) are left out. No stated cut-off is given here; in the data, active means normalized growth mostly below about 0.91 (no sharp cut-off); inconclusive means no clear call, values can overlap the other calls; inactive means mostly above about 0.92. The list shows a part of the results.

Assay: chemical genetic growth profiling, strain panel (AID 1159580);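 further: tested at 20 µM; growth read once vehicle control cultures reached saturation at 30 °C; 1 = growth at the plate median or of vehicle wells; lower values mean less growth of the strain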
Conditions: S. cerevisiae deletion strains, growth OD

Measured: normalized growth

COc1cc([C@@H]2c3cc4c(cc3C(O[C@@H]3O[C@@H]5CO[C@@H](c6cccs6)OC5[C@H](O)[C@H]3O)C3COC(=O)[C@@H]32)OCO4)cc(OC)c1O (stereo not given in full)
inactive: locus YAL013W, strain DEP1, hits give low values 1.01 | locus YAL021C, strain ccr4, hits give low values 0.986 | locus YAL026C, strain drs2, hits give low values 0.957 | locus YAL030W, strain snc1, hits give low values 0.995 | locus YBL061C, strain skt5, hits give low values 0.981 | locus YBR009C, strain hhf1, hits give low values 0.955 | locus YBR021W, strain FUR4, hits give low values 1 | locus YBR023C, strain chs3, hits give low values 1.01 | locus YBR171W, strain sec66, hits give low values 0.981 | locus YBR229C, strain ROT2, hits give low values 1 | locus YBR231C, strain swc5, hits give low values 0.997 | locus YBR279W, strain paf1, hits give low values 0.967 | locus YCL011C, strain gbp2, hits give low values 0.987 | locus YCL016C, strain dcc1, hits give low values 1.02 | locus YCL029C, strain bik1, hits give low values 1.03 | locus YCL061C, strain MRC1, hits give low values 0.969 | locus YCL069W, strain vba3, hits give low values 0.971 | locus YCR088W, strain abp1, hits give low values 0.984 | locus YDL005C, strain med2, hits give low values 0.971 | locus YDL035C, strain GPR1, hits give low values 1.02 | locus YDL040C, strain nat1, hits give low values 0.982 | locus YDL074C, strain BRE1, hits give low values 0.996 | locus YDL101C, strain DUN1, hits give low values 1.01 | locus YDL134C, strain PPH21, hits give low values 1.01 | locus YDL185W, strain tfp1, hits give low values 1.03 | locus YDL192W, strain arf1, hits give low values 1.02 | locus YDR001C, strain nth1, hits give low values 0.985 | locus YDR069C, strain doa4, hits give low values 0.983 | locus YDR101C, strain arx1, hits give low values 1 | locus YDR137W, strain rgp1, hits give low values 0.972 | locus YDR150W, strain NUM1, hits give low values 0.998 | locus YDR159W, strain sac3, hits give low values 0.932 | locus YDR162C, strain NBP2, hits give low values 1.01 | locus YDR195W, strain ref2 0.961 | locus YDR297W, strain sur2, hits give low values 0.992 | locus YDR318W, strain mcm21, hits give low values 1.02 | locus YDR334W, strain swr1, hits give low values 0.972 | locus YDR335W, strain msn5, hits give low values 0.99 | locus YDR388W, hits give low values 1.01 | locus YDR392W, strain spt3, hits give low values 0.97 | locus YDR502C, strain sam2, hits give low values 1.02 | locus YEL003W, strain gim4, hits give low values 0.969 | locus YEL037C, strain rad23, hits give low values 0.964 | locus YEL061C, strain CIN8 (second series), hits give low values 0.967 | locus YEL061C, strain CIN8, hits give low values 1 | locus YER015W, strain faa2, hits give low values 0.989 | locus YER016W, strain bim1, hits give low values 0.999 | locus YER110C, hits give low values 1.02 | locus YER111C, strain swi4, hits give low values 0.98 | locus YER155C, strain BEM2 (second series), hits give low values 1.01 | locus YER155C, strain BEM2, hits give low values 1 | locus YER167W, strain BCK2, hits give low values 1.01 | locus YFR010W, strain ubp6, hits give low values 0.956 | locus YGL078C, strain dbp3, hits give low values 1.02 | locus YGL086W, strain mad1, hits give low values 1.01 | locus YGL167C, strain pmr1, hits give low values 0.981 | locus YGL173C, strain kem1, hits give low values 0.983 | locus YGL227W, strain vid30, hits give low values 0.994 | locus YGL240W, strain doc1, hits give low values 1.01 | locus YGL248W, strain PDE1, hits give low values 1 | locus YGL253W, strain hxk2, hits give low values 0.964 | locus YGR135W, strain pre9, hits give low values 1.01 | locus YGR229C, strain SMI1, hits give low values 1 | locus YGR252W, strain gcn5, hits give low values 1.03 | locus YHR013C, strain ard1, hits give low values 0.997 | locus YHR027C, strain rpn1, hits give low values 0.975 | locus YHR030C, strain SLT2, hits give low values 1 and 1.02 | locus YHR079C, strain IRE1 (second series), hits give low values 1.02 | locus YHR079C, strain IRE1, hits give low values 1.01 | locus YHR094C, strain hxt1, hits give low values 1.01 | locus YHR129C, strain ARP1, hits give low values 1 | locus YHR142W, strain chs7, hits give low values 0.981 | locus YHR200W, strain rpn10, hits give low values 1.01 | locus YIL066C, strain RNR3, hits give low values 1.01 | locus YIL073C, strain SPO22, hits give low values 1.04 | locus YIL125W, strain kgd1, hits give low values 1.01 | locus YIR030C, strain dcg1, hits give low values 1.02 | locus YJL092W, strain hpr5, hits give low values 0.977 | locus YJL095W, strain BCK1 (second series), hits give low values 0.992 | locus YJL095W, strain BCK1, hits give low values 0.991 and 1 | locus YJL115W, strain asf1, hits give low values 0.96 | locus YJL129C, strain trk1, hits give low values 0.993 | locus YJL134W, strain LCB3, hits give low values 1 | locus YJL154C, strain vps35, hits give low values 0.979 | locus YJL164C, strain tpk1, hits give low values 0.962 | locus YJL166W, strain qcr8, hits give low values 1.01 | locus YJL168C, strain set2, hits give low values 1.01 | locus YJL187C, strain SWE1 (second series), hits give low values 1 | locus YJL187C, strain SWE1, hits give low values 0.984 | locus YJR043C, strain POL32, hits give low values 0.982
